The values that follow come from article PMC7819943, “Rice protein-binding microarrays: a tool to detect cis-acting elements near promoter regions in rice”.

Whole data set: some 39,000 sequences, median “fluorescence intensity (a.u.)” near 4,300, cut for the highest 2% near 39,000. For the sample, the highest values were picked, then their nearest neighbours and some sequences at random.

This test has as its target T1, OsSMF1 (Oryza sativa, UniProt Q6ZLB0 1-436).
T1 sequence: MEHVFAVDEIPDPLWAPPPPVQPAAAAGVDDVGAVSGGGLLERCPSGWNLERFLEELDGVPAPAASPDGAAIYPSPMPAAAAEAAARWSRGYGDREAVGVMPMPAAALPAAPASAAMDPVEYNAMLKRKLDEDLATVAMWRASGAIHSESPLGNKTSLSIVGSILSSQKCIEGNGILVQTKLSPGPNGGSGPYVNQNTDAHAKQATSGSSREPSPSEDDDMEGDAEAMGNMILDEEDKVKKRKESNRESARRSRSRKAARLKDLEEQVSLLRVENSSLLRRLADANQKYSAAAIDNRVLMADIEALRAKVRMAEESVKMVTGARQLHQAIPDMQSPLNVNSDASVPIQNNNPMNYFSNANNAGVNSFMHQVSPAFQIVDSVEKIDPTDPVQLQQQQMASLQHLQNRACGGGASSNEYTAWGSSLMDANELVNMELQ
The test can be described thus: protein-binding microarray (RPBM); PBS, 2% BSA, 51.3 ng/ul salmon testes DNA, 50 uM zinc acetate, 200 nM TF, 25 C, 1 h; high values mean tight binding. The conditions noted are these: protein: recombinant; tags: N-terminal polyhistidine and DsRed monomer fusion (pET32a); chain copies: 2; label: CyDye5-dUTP incorporated in the synthesized complementary strand; 3' TTTTT single-stranded linker to array surface; dsDNA, one strand shown. In outline:
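Transcription factors, each fused N-terminally to a polyhistidine tag and DsRed, were expressed in E. coli BL21-CodonPlus and purified on Ni–NTA. A custom Agilent array was made double-stranded by primer extension with Cy5-dUTP and blocked with 2% BSA. It was incubated with 200 nM protein in PBS, 2% BSA, salmon testes DNA and 50 µM zinc acetate at 25 °C for 1 h, then washed. The binding signal is per-feature fluorescence intensity (arbitrary units) read on an Axon 4000B scanner.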
For “CTATGACGGGTCGAAAACGGAACCCGTCAAAGATGAGTTACGGAGTCACCTAGTGCAG”, the binding signal is 18300 fluorescence intensity (a.u.).
Take “TCGCAACAACAAGAATGATGATGGCATGACGAAAATGCTACGGAGTCACCTAGTGCAG”: the binding signal was 3570 fluorescence intensity (a.u.).
With “TCTATAAATATGATGTGGCTATGTACTCAGTACTCACCTGCGGAGTCACCTAGTGCAG”, the binding signal was 6690 fluorescence intensity (a.u.).
“CACCCGCCGCTGCTCTGCCTACTCGCCGGCCACCTCCTCACGGAGTCACCTAGTGCAG”: the binding signal is 3720 fluorescence intensity (a.u.).
Regarding “ATAAATTTGGACGCATCCCAAAATTCGGCAAACATATGACCGGAGTCACCTAGTGCAG”, the binding signal is 39200 fluorescence intensity (a.u.).
Consider “CACACGCCAACCCGGCCCCACACGTCAGCCACTCCCACTGCGGAGTCACCTAGTGCAG”, for which the binding signal was 7300 fluorescence intensity (a.u.).
With “TTCTACAACTTGGACCATAAAACGTGTAGTTTTGTGAAATCGGAGTCACCTAGTGCAG”, the binding signal was 3570 fluorescence intensity (a.u.).
On to “TCTTCAAACTTCCAACTTTTCCATCACATCAAAACTTTCCCGGAGTCACCTAGTGCAG”, for which the binding signal was 3340 fluorescence intensity (a.u.).
The value for “AAAATTTATTCATCCATCGTCATAATTTTAATTATATGCACGGAGTCACCTAGTGCAG” was 4150 fluorescence intensity (a.u.); that for “CTAGCTTTGAGGTGGAGGTGGTGGTGGAGGAGGAGGAGGACGGAGTCACCTAGTGCAG” was 3340 fluorescence intensity (a.u.); that for “CGGCCCAGCAGGCGAGCGTGACGTGGACCGGTCGTTTCGCCGGAGTCACCTAGTGCAG” was 5650 fluorescence intensity (a.u.).
In the case of “AAATTTAAGAATTTTCGGATGCACTTAAAGAAGGACAAGTCGGAGTCACCTAGTGCAG”, the binding signal is 11000 fluorescence intensity (a.u.).
Take “TGACCAAAATTTGAAACTTTCAATACAATTATGAAACTTTCGGAGTCACCTAGTGCAG”: the binding signal was 6370 fluorescence intensity (a.u.).
Under “CCTCCTCAACGCCGCCACCTCATCCGTCCATACAGCGCCGCGGAGTCACCTAGTGCAG” stands 7110 fluorescence intensity (a.u.); under “TCTAACCCCGCCTGCAGATCCGCTCCATCGATTCCCTCCCCGGAGTCACCTAGTGCAG”, 31700 fluorescence intensity (a.u.).
With “GGGTCATTTGTCCCTTTCTGGAATGAAGTGCTTTGTAAAACGGAGTCACCTAGTGCAG”, the binding signal is 33100 fluorescence intensity (a.u.).
Take “GAAACGATGGTTTGAGTACTGACTTGGCAATGCTGGTCATCGGAGTCACCTAGTGCAG”: the binding signal is 6280 fluorescence intensity (a.u.).
The value for “TATGTAGTACCACCCTGGTGTCACACATGTACCACTTGGTCGGAGTCACCTAGTGCAG” was 3910 fluorescence intensity (a.u.).
Under “TGGTGCTGTGGTGGTGGTGGTCATGGACTCATTGGGCATGCGGAGTCACCTAGTGCAG” stands 3180 fluorescence intensity (a.u.); under “GTACGCGAGCATCCCGGCGTTGTCGAGGCGCTCCAGGACGCGGAGTCACCTAGTGCAG”, 40200 fluorescence intensity (a.u.); under “TTATAAATTAAATTTTATGTAATGAAAATAATATCATTGGCGGAGTCACCTAGTGCAG”, 3900 fluorescence intensity (a.u.).
Take “GAAGCTGTCATCGCTGATGCGGCGAAGAGATCATCATCACCGGAGTCACCTAGTGCAG”: the binding signal was 4450 fluorescence intensity (a.u.).
Under “TAACCATGGTCTTGCCTACGTGGCGTGCCACGTAGACGATCGGAGTCACCTAGTGCAG” stands 34300 fluorescence intensity (a.u.); under “GTCCCCTGTTGCACTTAGATATTTAACTTTGTTAAGGATTCGGAGTCACCTAGTGCAG”, 4820 fluorescence intensity (a.u.); under “CTCATGTTGTTTGACGGTTTGACTCTCCTAGTTTATCATCCGGAGTCACCTAGTGCAG”, 3370 fluorescence intensity (a.u.).
Under “GACCTCGCGAACAGCCCACACGTACGTTACTGACGCCATACGGAGTCACCTAGTGCAG” stands 4360 fluorescence intensity (a.u.).
Under “TCGCCACCGCCACGTCATCTCCCCACCCTCCTCCTCTTCCCGGAGTCACCTAGTGCAG” stands 44700 fluorescence intensity (a.u.); under “TAAACGCAAATTCTATATCACAACCACGTAAGTTTAGTAGCGGAGTCACCTAGTGCAG”, 3870 fluorescence intensity (a.u.); under “CCAGCATCGCCGGCAGATCCACGTCGAGCATCGCGGCAGGCGGAGTCACCTAGTGCAG”, 5190 fluorescence intensity (a.u.).
Turning to “CACCTTCTTCAAGCTCCCTCCTCTGAAGCCTCTTCTTCTTCGGAGTCACCTAGTGCAG”, the binding signal was 34900 fluorescence intensity (a.u.).
Under “GCCCACAAGCGCTCGGCTCGAAACGCCACGTCACCACGCTCGGAGTCACCTAGTGCAG” stands 43800 fluorescence intensity (a.u.).
The value for “GCAACCGCGACGACCGATCCACGTGGCACCACCTCATTGGCGGAGTCACCTAGTGCAG” was 29400 fluorescence intensity (a.u.).
The value for “ATCCATTGCTGCTTTCAGCTGAGTCACCAACTCCTATCCACGGAGTCACCTAGTGCAG” was 14100 fluorescence intensity (a.u.).
For “TCTTTGGATATAAAGCAACTACAATTTCAAAGGTAACCAACGGAGTCACCTAGTGCAG”, the binding signal was 3460 fluorescence intensity (a.u.).
As to “AAGAAAATCTCCTGTCTCAGTCTCCTCCGCTCCTTGCGCCCGGAGTCACCTAGTGCAG”, the binding signal is 54400 fluorescence intensity (a.u.).
As for “CCATCCCATGGTGGGCCGGTTAGTTCTGTTCCTGGGCCATCGGAGTCACCTAGTGCAG”, the binding signal is 64400 fluorescence intensity (a.u.).
As to “AATTGATCTTCAGAGCCCACGTAGGTATTAGACTTTCCTACGGAGTCACCTAGTGCAG”, the binding signal is 6290 fluorescence intensity (a.u.).
In the case of “TTTCCGCTATCGCGGTGCGCGCGGAAGGCCCCGCTGCGGCCGGAGTCACCTAGTGCAG”, the binding signal is 39200 fluorescence intensity (a.u.).
The value for “CAAACCACAGTGTTCCACGTCATCATCAATTGACAGCCGTCGGAGTCACCTAGTGCAG” was 37800 fluorescence intensity (a.u.); that for “TTCTTCCCTTCACATAGGAATTGGATGATGTGGAGACTTTCGGAGTCACCTAGTGCAG” was 7630 fluorescence intensity (a.u.); that for “GATGGAGACCCTGTGCGAACTGACAGTAATAGGGCTGGAACGGAGTCACCTAGTGCAG” was 39400 fluorescence intensity (a.u.).
The value for “ATTTAATGTTGTCCTAGCTAGATCCATCCAAGGCTCCAAACGGAGTCACCTAGTGCAG” was 3590 fluorescence intensity (a.u.).
“GCTTTGGAACTCCTTTAGATTATAATCCAACTCAATTCAACGGAGTCACCTAGTGCAG”: the binding signal was 4590 fluorescence intensity (a.u.).
Turning to “GAGAGGAGGAAGACAGAGAGGAGAGATGAGATAGGATCAACGGAGTCACCTAGTGCAG”, the binding signal was 46200 fluorescence intensity (a.u.).
Under “TTTGAATCAAAGGAATGGATCTTATGGAATCCTATAAAATCGGAGTCACCTAGTGCAG” stands 40400 fluorescence intensity (a.u.); under “TTGAATGGTGATGTAACTTGCATGGTTCTACACTTGATGACGGAGTCACCTAGTGCAG”, 3610 fluorescence intensity (a.u.).
The value for “GCCGCGCCGTCCTGTGTGTGCGTGGCGCCAATGCATGCTACGGAGTCACCTAGTGCAG” was 3590 fluorescence intensity (a.u.).
As for “CATGAGGAGGATGCTGACGTCTCGAGGTGAAGGCCGCAATCGGAGTCACCTAGTGCAG”, the binding signal was 4970 fluorescence intensity (a.u.).
As for “GGACGGTTTCGCTGATGTGGCGCCTACGTGGCATCCTAATCGGAGTCACCTAGTGCAG”, the binding signal is 20300 fluorescence intensity (a.u.).
Consider “TCTTCCAAATGAACTGGCAATATACTTGTACACGTTCTGTCGGAGTCACCTAGTGCAG”, for which the binding signal was 3190 fluorescence intensity (a.u.).
The value for “CTGAACCATCCGACTCACCACCGGTATTTCTCGGCCATCTCGGAGTCACCTAGTGCAG” was 3950 fluorescence intensity (a.u.); that for “TTTGCATTGACTTGATATAGTATGTCACCATCACACTATCCGGAGTCACCTAGTGCAG” was 5460 fluorescence intensity (a.u.); that for “TTTTCGCTGAGGTGGCAGGTTAACTTGTCTGCTTTCGGCCCGGAGTCACCTAGTGCAG” was 39300 fluorescence intensity (a.u.).
The value for “TATGTTCATTTCCTTATTTGCCTCTCGTCATGTCTCTTGACGGAGTCACCTAGTGCAG” was 3420 fluorescence intensity (a.u.); that for “TAAACTCTTTCTGTGAGTCAGCACAATAGCCCATCGTGCCCGGAGTCACCTAGTGCAG” was 18700 fluorescence intensity (a.u.); that for “TATAAAATTTCGCAATAACGACGAAAGTATTAAACGGACACGGAGTCACCTAGTGCAG” was 56200 fluorescence intensity (a.u.).
